Reference: PubChem BioAssay AID492992 (Johns Hopkins Ion Channel Center, 2010)
Out of some 4,900 compounds screened, about 2,100 (43%) were called active.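 The calls were made as follows: active = thallium signal inhibited by more than 5 SD of the compound-free buffer control wells, on both duplicate plates; inactive = the rest.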 The set was probably picked from earlier hits. A selection follows.

These compounds were tested against Potassium channel subfamily K member 9 (Homo sapiens) (UniProt Q9NPC2) (assay: KCNK9 potassium channel inhibitors, confirmation, HEK293 cells, thallium flux, duplicate (AID 492992;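 as to inhibition: 0% = assay buffer control wells without compound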)). Details: FluxOR thallium flux fluorescence, at 10 µM; active compounds read high.
Potassium channel subfamily K member 9 (Homo sapiens), sequence (Q9NPC2 whole entry, looked up): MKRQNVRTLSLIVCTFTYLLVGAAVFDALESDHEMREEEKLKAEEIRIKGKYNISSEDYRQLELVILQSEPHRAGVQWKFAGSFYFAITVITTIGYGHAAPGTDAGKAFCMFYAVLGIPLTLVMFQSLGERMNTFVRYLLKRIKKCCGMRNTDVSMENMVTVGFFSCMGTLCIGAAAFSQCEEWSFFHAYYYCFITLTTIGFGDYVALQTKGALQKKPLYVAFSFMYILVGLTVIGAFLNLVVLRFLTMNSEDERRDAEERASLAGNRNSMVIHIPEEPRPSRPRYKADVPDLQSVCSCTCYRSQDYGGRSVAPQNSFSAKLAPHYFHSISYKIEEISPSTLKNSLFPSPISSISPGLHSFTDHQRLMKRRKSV

**Q.** `Cc1ccc(OS(=O)(=O)c2ccc(-c3csc(C)n3)s2)c(C)c1` was tested. Which inhibition did it give?
**A.** Its inhibition is “inactive”.

**Q.** How did the inhibition turn out when `Fc1cccc(Cl)c1CSc1ccc(-c2ccco2)nn1` was run?
**A.** The inhibition was 67% (active).

**Q.** How did the inhibition turn out when `COc1ccc([N+](=O)[O-])cc1-c1nc2ccccc2nc1-c1ccccc1` was run?
**A.** Its inhibition is “inactive”.

**Q.** How did the inhibition turn out when `Clc1cccc(-c2nc3nc4ccccc4nc3n2Cc2ccco2)c1` was run?
**A.** The inhibition was 32% (active).

**Q.** `Clc1ccc(CSc2nnc(/C=C/c3ccccc3)o2)c(Cl)c1` was tested. Which inhibition did it give?
**A.** Its inhibition is “inactive”.

**Q.** How did the inhibition turn out when `CN(c1ccccc1)S(=O)(=O)c1cccc(NC(=O)Cc2c(F)cccc2Cl)c1` was run?
**A.** The inhibition was 67.5% (active).

**Q.** Which inhibition does the source give for `COc1ccc(C(=O)C2CCCN(C(=O)c3cc(C)on3)C2)cc1F` (centres undefined) here?
**A.** Its inhibition is “inactive”.

**Q.** How did the inhibition turn out when `CCCCC(=O)Nc1ccccc1N1CCN(c2ccc(F)cc2)CC1` was run?
**A.** The inhibition was 69% (active).

**Q.** How did the inhibition turn out when `CCC(c1nnnn1Cc1ccco1)N(CCc1ccccc1)Cc1cc2cccc(C)c2[nH]c1=O` (centres undefined) was run?
**A.** Its inhibition is 47% (active).

**Q.** For `COc1ccc(C(=O)C2CCCN(Cc3ccc4nonc4c3)C2)c(C)c1` (centres undefined), which inhibition is on record?
**A.** Its inhibition is “inactive”.

**Q.** With `CCc1cccc(C)c1N(C(=O)Cn1c(CO)nc2ccccc21)C(C)COC` (centres undefined) as the compound, how does the inhibition read?
**A.** Its inhibition is 37.5% (active).

**Q.** With `COc1ccccc1/C=C/C=N/n1c(-c2ccc(Cl)cc2Cl)n[nH]c1=S` as the compound, how does the inhibition read?
**A.** The inhibition was “inactive”.

**Q.** How did the inhibition turn out when `COc1cc(Cl)c(S(=O)(=O)N2CCN(Cc3ccc4c(c3)OCO4)CC2)cc1Cl` was run?
**A.** Its inhibition is “inactive”.

**Q.** `Cc1cc(C)cc(OCC(=O)Nc2cc(NC(=O)COc3cc(C)cc(C)c3)cc(C(=O)O)c2)c1` was tested. Which inhibition did it give?
**A.** The inhibition was “inactive”.

**Q.** For `Cc1cccc(N(C)C(=O)CN2C(=O)COc3ccc(S(=O)(=O)N4CCCCCC4)cc32)c1`, which inhibition is on record?
**A.** The inhibition was “inactive”.

**Q.** Which inhibition does the source give for `O=S(=O)(Nc1cccc(Oc2ccc(Cl)cc2)n1)c1ccc(F)cc1` here?
**A.** The inhibition was “inactive”.

**Q.** With `COc1ccc(C(=O)C2CCCN(C(=O)c3ccc(OC)o3)C2)c(C)c1` (centres undefined) as the compound, how does the inhibition read?
**A.** The inhibition was “inactive”.

**Q.** `COc1ccc(CCNc2ncnc3c2nnn3Cc2ccccc2)cc1` was tested. Which inhibition did it give?
**A.** Its inhibition is “inactive”.

**Q.** Which inhibition does the source give for `CC(C)(C)C1CCC(C(=O)NCC(c2cccs2)N2CCOCC2)CC1` (centres undefined) here?
**A.** Its inhibition is “inactive”.

**Q.** With `CCOc1ccccc1NC(=O)C1CCCN(S(=O)(=O)c2ccccc2)C1` (centres undefined) as the compound, how does the inhibition read?
**A.** The inhibition was “inactive”.

**Q.** `O=C(CC(NC(=O)c1ccccc1)c1ccccc1)Nc1ccc(F)c(F)c1` (centres undefined) was tested. Which inhibition did it give?
**A.** Its inhibition is “inactive”.

**Q.** With `Cc1ccccc1CSc1nnc(CCCCCNC(=O)OC(C)(C)C)o1` as the compound, how does the inhibition read?
**A.** Its inhibition is “inactive”.

**Q.** For `Brc1ccc(C2CC(c3ccccc3)=Nc3ccccc3N2)cc1` (centres undefined), which inhibition is on record?
**A.** Its inhibition is 61.5% (active).

**Q.** How did the inhibition turn out when `COc1cccc(OC)c1C(=O)Nc1sc2c(c1C(N)=O)CCCC2` was run?
**A.** The inhibition was 33% (active).

**Q.** `O=C(Nc1ccc(S(=O)(=O)N2CCCCC2)cc1)C1CCN(C(=O)c2ccc(F)cc2)CC1` was tested. Which inhibition did it give?
**A.** Its inhibition is “inactive”.

**Q.** Which inhibition does the source give for `Cc1cccc2cc(CN(Cc3nnnn3Cc3ccccc3)C3CCCC3)c(=O)[nH]c12` here?
**A.** Its inhibition is 27% (active).

**Q.** With `Cn1nc(-c2ccccc2)c(CSc2cccc(Cl)c2)c1Cl` as the compound, how does the inhibition read?
**A.** Its inhibition is 34.5% (active).

**Q.** Which inhibition does the source give for `Cc1ccc(C2=NN(C)c3nc4ccccc4n3C2)cc1` here?
**A.** Its inhibition is “inactive”.

**Q.** `O=[N+]([O-])/C=C/c1ccc2c(ccn2Cc2ccccc2)c1` was tested. Which inhibition did it give?
**A.** Its inhibition is “inactive”.

**Q.** For `CCOC(=O)c1c(NC(=O)CCCN2CCOCC2)sc2c1CC(C)(C)OC2`, which inhibition is on record?
**A.** The inhibition was “inactive”.

**Q.** How did the inhibition turn out when `COc1ccccc1NC(=O)CSc1nc2sc(C)c(C)c2c(=O)n1Cc1ccco1` was run?
**A.** The inhibition was 48.5% (active).

**Q.** How did the inhibition turn out when `C=CCOc1ccc(/C=N/NC(=O)C(C)Sc2ccccn2)cc1OCC` (centres undefined) was run?
**A.** The inhibition was 46.5% (active).

**Q.** For `COc1ccc(C(=O)Nc2ccccc2C(=O)N/N=C/c2ccccc2OC)cc1`, which inhibition is on record?
**A.** Its inhibition is 36.5% (active).

**Q.** Which inhibition does the source give for `Cc1cccc(NC(=O)CN2CCCN(S(=O)(=O)c3ccc(Br)s3)CC2)c1` here?
**A.** The inhibition was “inactive”.

**Q.** For `O=C(Nc1nnc(SCc2ccc(Cl)cc2Cl)s1)C1COc2ccccc2O1` (centres undefined), which inhibition is on record?
**A.** Its inhibition is “inactive”.

**Q.** How did the inhibition turn out when `CCC(C)(C)n1nnnc1C(c1cccs1)N1CCN(c2nc3ccccc3s2)CC1` (centres undefined) was run?
**A.** Its inhibition is 39% (active).

**Q.** Which inhibition does the source give for `O=C(COC(=O)c1c2c(nc3ccccc13)CCCC2)c1ccc(Br)s1` here?
**A.** The inhibition was “inactive”.

**Q.** `CCOC(=O)C(C)Sc1nc2ccccc2c(=O)n1CC1CCCCC1` (centres undefined) was tested. Which inhibition did it give?
**A.** Its inhibition is 40.5% (active).

**Q.** `Cc1cc(C)cc(NC(=O)CSCc2cnn(-c3ccccc3)c2-n2cccc2)c1` was tested. Which inhibition did it give?
**A.** The inhibition was “inactive”.

**Q.** For `COc1cccc(CN(C)C(=O)CC23CC4CC(CC(C4)C2)C3)c1OC`, which inhibition is on record?
**A.** Its inhibition is “inactive”.

**Q.** `O=C(OCC(=O)N(CCc1ccccc1)Cc1ccccc1)c1ccccc1[N+](=O)[O-]` was tested. Which inhibition did it give?
**A.** The inhibition was 58.5% (active).

**Q.** `CCN(CC)C(=O)CC1(c2ccccc2OC)CCOC(C(C)C)C1` (centres undefined) was tested. Which inhibition did it give?
**A.** Its inhibition is 36.5% (active).

**Q.** `Cc1ccc2c(c1)N(C(=O)CCC(=O)N1CCc3ccccc3C1)CCO2` was tested. Which inhibition did it give?
**A.** The inhibition was “inactive”.

**Q.** With `Cc1ccc(SCC(=O)c2cc(C)c(OC(=S)N(C)C)c(C)c2)cc1` as the compound, how does the inhibition read?
**A.** Its inhibition is “inactive”.

**Q.** For `COc1ccc(C(CCN(Cc2ccc(OC)c(OC)c2)C(=O)CCl)c2ccccc2)cc1` (centres undefined), which inhibition is on record?
**A.** The inhibition was 36% (active).

**Q.** `CC1(C)CC(=O)CC2(C1)NCC(c1ccccc1Cl)c1c2[nH]c2ccccc12` (centres undefined) was tested. Which inhibition did it give?
**A.** The inhibition was 66.5% (active).

**Q.** For `O=C(C[C@H]1C(=O)N(c2ccc(F)c(F)c2)C[C@@H]1Cc1ccccc1)Nc1ccccc1`, which inhibition is on record?
**A.** Its inhibition is 39% (active).

**Q.** `Cc1cc(Oc2ccc(Cl)cc2)nc(SCC(=O)c2ccccc2)n1` was tested. Which inhibition did it give?
**A.** The inhibition was 34% (active).

**Q.** With `Cc1ccc(OCc2cc(C(=O)N(C)CCc3ccccc3)no2)cc1C` as the compound, how does the inhibition read?
**A.** Its inhibition is “inactive”.

**Q.** With `COc1cccc2sc(NNC(=O)c3nc4ccccc4s3)nc12` as the compound, how does the inhibition read?
**A.** The inhibition was “inactive”.

**Q.** Which inhibition does the source give for `CCOc1ccc(C2c3[nH]c4ccccc4c3CCN2Cc2cccn2-c2ncccn2)cc1` (centres undefined) here?
**A.** Its inhibition is 35% (active).

**Q.** With `C=CCc1cc(S(=O)(=O)c2ccc(O)c(CC=C)c2)ccc1O` as the compound, how does the inhibition read?
**A.** The inhibition was 69% (active).

**Q.** Which inhibition does the source give for `O=C(CSCc1ccc(Br)cc1)Nc1ccc(S(=O)(=O)N2CCCCCC2)cc1` here?
**A.** The inhibition was “inactive”.

**Q.** For `CC(C)CC(COCc1ccc(Cl)cc1)N1CCN(C(=O)c2ccc(C(F)(F)F)cc2)CCC1=O` (centres undefined), which inhibition is on record?
**A.** The inhibition was 39.5% (active).

**Q.** For `O=C1N=C2SCCN2/C1=C\c1c(Cl)cccc1Cl`, which inhibition is on record?
**A.** The inhibition was “inactive”.

**Q.** For `O=C(NCc1ccccc1)C1=C[C@@H](C2CCCCC2)C[C@@H](OCc2ccc(CO)cc2)O1`, which inhibition is on record?
**A.** The inhibition was “inactive”.

**Q.** For `O=C(NCCc1ccccc1)c1ccc2c(c1)N(Cc1ccccc1)CCS2`, which inhibition is on record?
**A.** The inhibition was “inactive”.

**Q.** With `CCCN1C(=O)C(Cc2nc3ccccc3c(=O)n2-c2ccccc2)c2cc(C)ccc21` (centres undefined) as the compound, how does the inhibition read?
**A.** The inhibition was 47% (active).

**Q.** Which inhibition does the source give for `CCC1(C)Cc2c(sc3[nH]c(=S)n(Cc4ccccc4)c(=O)c23)CO1` (centres undefined) here?
**A.** The inhibition was “inactive”.

**Q.** How did the inhibition turn out when `O=C1CC(NNc2ccccc2)C(=O)N1c1cccc(Cl)c1` (centres undefined) was run?
**A.** The inhibition was “inactive”.

**Q.** For `CCN(C(=O)COc1ccc(C(=O)c2ccccc2)cc1)c1ccccc1`, which inhibition is on record?
**A.** Its inhibition is 40% (active).

**Q.** For `Cc1csc(Nc2ccc(Cl)cc2)[n+]1-c1ccc(Cl)cc1`, which inhibition is on record?
**A.** Its inhibition is “inactive”.

**Q.** With `Cc1onc(-c2ccc(Cl)cc2)c1-c1ccnn1S(=O)(=O)c1ccc(Cl)cc1` as the compound, how does the inhibition read?
**A.** The inhibition was “inactive”.

**Q.** With `CCOc1ccc2[nH]c(=O)c(CN(Cc3nnnn3CCc3ccccc3)CC3CCCO3)cc2c1` (centres undefined) as the compound, how does the inhibition read?
**A.** The inhibition was 32% (active).
